PostGolgi ctrl – growth inhibition of yeast control strain, primary screen, counter-screen for post-Golgi transport modulator project; AID 738, 2007; 98,000 compounds, 5% hits; inhibition, % at 10 µM; efflux-deficient yeast background strain, growth absorbance A615, 16 h
PostGolgi yeast – phenotypic screen on post-Golgi transport, primary screen; post-Golgi transport phenotypic cell assay; inhibition, % at 10 µM; 98,000 compounds, 0.9% hits; AID 739, 2007;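 further: yeast cells grown in 1536-well plates; yeast grown about 18 h at 30C before absorbance read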
CYP2C19 inh – blockers of cytochrome P450 2C19 activity – biochemical, luminescence, ADME assay, primary screen. CYP2C19 Supersomes, luciferin-H EGE luminescence, 30 min. inhibition, % at 5 µM. 96,000 compounds, 21% hits. AID 778, 2007;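 active means CYP2C19 inhibition above a set limit at 5 µM in the primary screen, cut at about 50% in these data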;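 further: plate controls were negative control wells for no effect and 2.5 mM tranylcypromine positive control for full effect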
CYP2C9 act – human CYP2C9 activators, primary screen, biochemical, luminescence | Cytochrome P450 2C9 (Homo sapiens), P11712 | recombinant CYP2C9, luciferin-H conversion; stronger effect = higher value; factor 1 = untreated enzyme, 0 = blocked | activation factor at 5 µM | 96,000 compounds, 1.4% hits | AID 1024, 2008;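 active means activation factor of 2 or more for CYP2C9 at a 5 µM dose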;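 further: 0 = sulfaphenazole-blocked wells and 1 = vehicle-only wells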
Target sequence (P11712 whole entry, looked up): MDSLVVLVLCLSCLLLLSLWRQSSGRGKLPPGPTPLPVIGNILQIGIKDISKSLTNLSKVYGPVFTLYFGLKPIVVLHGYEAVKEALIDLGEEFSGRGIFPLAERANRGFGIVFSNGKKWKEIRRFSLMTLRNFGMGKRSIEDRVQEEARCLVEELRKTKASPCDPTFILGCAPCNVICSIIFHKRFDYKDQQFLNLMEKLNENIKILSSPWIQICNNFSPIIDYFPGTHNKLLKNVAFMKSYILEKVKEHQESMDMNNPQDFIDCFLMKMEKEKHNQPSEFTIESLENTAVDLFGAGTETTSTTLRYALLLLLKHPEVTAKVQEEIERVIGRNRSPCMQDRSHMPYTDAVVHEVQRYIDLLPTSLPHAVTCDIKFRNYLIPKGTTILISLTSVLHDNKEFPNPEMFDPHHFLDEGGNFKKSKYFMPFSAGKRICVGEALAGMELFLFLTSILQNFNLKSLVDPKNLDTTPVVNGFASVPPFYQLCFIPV
CYP2C9 inhib – blockers of cytochrome P450 2C9 activity – biochemical, luminescence, ADME assay, primary screen. inhibition, % at 5 µM. CYP2C9 Supersomes, luciferin-H conversion. 96,000 compounds, 20% hits. P11712;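 active means blocking of liver enzyme CYP2C9 beyond about 50% at 5 µM, limit read from the data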
CYP2C19 act – human CYP2C19 activators, primary screen, biochemical, luminescence | Cytochrome P450 2C19 (Homo sapiens), P33261 | recombinant CYP2C19, luciferin-H EGE luminescence; stronger effect = higher value; 0 = fully inhibited enzyme, 1 = untreated enzyme | activation factor at 5 µM | 96,000 tested, under 10 active | AID 1025, 2008;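 active means activation factor of at least 2 at 5 µM in the primary screen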;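 further: 0 = wells with 2.5 mM tranylcypromine and 1 = vehicle-only wells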
An asterisk follows results filed as active; · = no result given. Only some compounds are listed: those with a hit (about 32% of all), similar ones and a draw of the others. Unless noted, no stated cut-off is given here; in the data, active means inhibition above about 30%; inactive means the rest.

SMILES	PostGolgi ctrl	PostGolgi yeast	CYP2C19 inh	CYP2C9 act	CYP2C9 inhib	CYP2C19 act
O=C(CCC1CCCC1)N1CCC(N2CCN(c3ccccc3)CC2)CC1	11	-1	-10	1.1	-12	1.1
O=C(NCCc1ccccc1)C1CCCN1C(=O)Nc1ccc(F)cc1 (stereo not given)	4	3	20	0.9	7	0.8
COc1c(S(=O)(=O)N2CCCC2)ccc(Cl)c1Cl	6	28	88*	2.4*	-140	0.1
O=S(=O)(c1cnc[nH]1)N1CCN(c2ccccc2)CC1	6	-1	64*	0.5	48	0.4
Cc1cnc(C(=O)Nc2cccc3ncccc23)cn1	·	·	10	1	2	0.9
Cc1cccc2cc(CN(Cc3cccnc3)C(=O)c3ccccc3F)c(Cl)nc12	17	1	68*	0.4	55*	0.3
COc1cccc(C(=O)NCC2CCN(c3ccc(S(=O)(=O)N4CCOCC4)cc3)CC2)c1	0	20	56*	0.4	55*	0.4
Cc1cccc(OCc2nnc(SCc3nc4ccccc4c(=O)[nH]3)o2)c1	3	-5	54*	0.5	48	0.5
COc1ccc(CCn2c(-c3ccco3)nc3ccccc3c2=O)cc1OC	24	2	95*	0.5	48	0
O=C(CCC1COc2ccccc2O1)NCc1ccccc1 (stereo not given)	-5	-3	59*	0.7	32	0.4
O=C(Oc1ccc(Cl)cc1)c1ccc(COC(=O)c2cnccn2)cc1	11	-5	50	0.7	27	0.5
C1=C(c2ccccc2)N2CCN=C2S1	-7	-4	2	0.9	7	1
Cc1ccccc1S(=O)(=O)Cc1ccc(C(=O)NCCN2CCN(Cc3ccccc3)CC2)o1	3	6	12	0.5	50	0.9
Cc1nc(=O)c(-c2ccccc2)c(C)n1-c1ccc(O)cc1	-13	-2	54*	1	-2	0.5
Cc1cc(C2C(C#N)=C(N)OC3=C2C(=O)CC(C)(C)C3)c(C)s1 (stereo not given)	41*	1	38	0.7	34	0.6
N#Cc1ccc(N=c2ssnc2Cl)cc1	1	1	3	0	97*	1
CC(C)(C)c1cnnn1-c1ccc(-c2csc(N)n2)cc1	46*	21	7	0.7	28	0.9
COc1ccc(CNC(=O)C2CCCN2S(=O)(=O)c2ccc(S(=O)(=O)N(C)C)cc2)cc1 (stereo not given)	3	3	9	0.7	30	0.9
CCOC(=O)C1CCN(Cc2cn[nH]c2-c2ccccc2)CC1	10	2	29	1	0	0.7
CSc1ccccc1NC(=O)c1ccccc1N(Cc1ccccc1)S(C)(=O)=O	12	-4	43	0.4	59*	0.6
O=C(OCCNC(=O)c1ccc2ccccc2n1)c1ccc(F)cc1	26	2	16	0.7	31	0.8
O=C(c1ccco1)N1CCC(c2nc(-c3ccc(F)cc3)no2)CC1	11	7	18	0.8	16	0.8
O=C(NCC1CCCO1)Nc1ccccc1 (stereo not given)	6	7	3	1.1	-9	1
CCOc1ccc(NC(=O)C2CCN(S(=O)(=O)c3cccnc3)CC2)cc1	-2	17	29	1.4	-38	0.7
O=C(CN(C(=O)CSc1nnc(COc2ccccc2)o1)c1ccc(F)cc1)NC1CCCCC1	3	-1	10	0.7	30	0.9
Cc1nnc(SCc2nnc(-c3ccccc3Br)o2)n1-c1ccccc1	-4	-2	82*	2*	-96	0.2
Cc1nc(N2CCN(C(=O)c3ccc(Cl)cc3)CC2)c(C#N)c2c1COC(C)(C)C2	18	8	83*	0.5	50*	0.2
CCOC(=O)c1[nH]c2ccc(OC)cc2c1N=CN(C)C	4	-7	7	0.9	11	0.9
